Hits are enriched below; roughly 15% of the tested compounds scored in any of these assays.
Gal4-VP16 FLuc: counter-screen for ROR gamma inhibitors: Gal4-VP16 reporter | Potency, µM (top dose mostly 53.6 µM), without a hit: at the top dose activity, negative = inhibition, hits mostly inhibitors | AID 2546 | Drosophila S2 Gal4-VP16 UAS-luciferase, luminescence, 20 h | actives 3.5% (n = 310,000);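 note: Gal4-VP16 expression switched on by copper sulfate through the metallothionein promoter; nearly all actives have a fitted effect of over 50% in size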
RORgamma inh: inhibitors of mouse ROR gamma transcriptional activity; P51450; Drosophila S2 Gal4-RORgamma UAS-luciferase reporter, 20 h; Potency, µM (top dose mostly 53.6 µM), inactives show at the highest dose activity change, negative = inhibition, actives largely listed as inhibitors; actives 5.4% (n = 310,000); AID 2551; note: nearly all actives have a fitted effect of over 60% in size
Target sequence (P51450 whole entry, looked up, the tested form may be a part): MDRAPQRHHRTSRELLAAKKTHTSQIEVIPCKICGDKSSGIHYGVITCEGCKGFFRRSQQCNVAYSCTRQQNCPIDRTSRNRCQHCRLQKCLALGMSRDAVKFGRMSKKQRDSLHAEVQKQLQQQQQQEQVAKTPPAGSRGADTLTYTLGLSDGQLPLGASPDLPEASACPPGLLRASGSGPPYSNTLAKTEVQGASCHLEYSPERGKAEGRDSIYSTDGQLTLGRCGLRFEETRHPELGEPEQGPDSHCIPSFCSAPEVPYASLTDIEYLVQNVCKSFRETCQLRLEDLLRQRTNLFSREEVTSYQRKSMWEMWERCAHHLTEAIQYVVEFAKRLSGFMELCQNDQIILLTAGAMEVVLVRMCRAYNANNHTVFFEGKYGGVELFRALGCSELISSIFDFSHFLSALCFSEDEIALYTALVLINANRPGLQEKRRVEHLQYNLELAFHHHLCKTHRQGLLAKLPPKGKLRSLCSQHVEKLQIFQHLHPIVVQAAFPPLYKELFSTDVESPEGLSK
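Read-out: Photinus luciferase luminescence; inhibitors lower reporter signal. Insect Schneider cells with Gal4-ROR gamma fusion under metallothionein promoter, UAS reporter; 700 uM final copper sulfate induction, 20 hr, ambient temperature.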
12-LOX inh: ALOX12 (human) lipoxygenase inhibition. P18054. purified 12hLO, xylenol orange hydroperoxide absorbance. Potency, µM (titrated, usually from 108 µM), inactives show top-dose activity change, negative = inhibition, most hits filed as inhibitors. actives 1.1% (n = 580,000). AID 1671190
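Hydroperoxide product was detected by ferrous iron/xylenol orange as the 573 to 405 nm absorbance ratio. Arachidonic acid at 40 uM (final) was turned over for 30 min at room temperature by 150 nM human 12hLO, pH 7.0 Hepes buffer, after 15 min compound preincubation.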
TDP1 cell noCPT: qHTS for Inhibitors of human tyrosyl-DNA phosphodiesterase 1 (TDP1): qHTS in cells in absence of CPT; DT40 Tdp1-/- hTDP1 cells, no CPT, ATP luminescence, 48 h; Potency, µM (series often up to 46.2 µM), inactives show at the top dose activity change, negative = growth inhibition, hits mostly inhibitors; actives 15% (n = 420,000); AID 686978, 2013; note: nearly all actives have a fitted effect of over 55% in size
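Cells were dispensed at 400 per well, compounds added by pin tool, plates incubated ≥48 hr at 37 °C, then CellTiter-Glo added for 30 min at room temperature before luminescence reading. Line: DT40 Tdp1-/- complemented with hTDP1; camptothecin omitted.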
ELG1 DNA repair: ELG1-dependent DNA repair inhibition; HEK293T ELG1-luciferase reporter, luminescence, 16 h; DNA damage induced by 5-fluorouridine; actives 2.3% (n = 330,000); AID 504467; Potency, µM (series often up to 46.1 µM), inactives show top-dose activity change, negative = inhibition, usual class: inhibitors; note: nearly all actives have a fitted effect of over 55% in size
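In this reporter screen, reduction of luminescence relative to DMSO vehicle indicated activity. Compounds and 5-fluorouridine were added together to 2,000 cells per well, incubated for 16 hr at 37 °C, then developed with ONE-Glo.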
DT40 TDP1 CPT: growth inhibition of DT40 Tdp1-/-;hTDP1 cells with camptothecin (screen for TDP1 inhibitors); Potency, µM (doses to about 46.2 µM), inactives show at the highest dose activity change, negative = growth inhibition, hits mostly inhibitors; AID 686979; chicken DT40 Tdp1-/-;hTDP1 cells + 20 nM CPT, ATP luminescence, 48 h; actives 12% (n = 420,000); note: nearly all actives have a fitted effect of over 55% in size
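Chicken DT40 Tdp1-/- cells stably complemented with human TDP1 were seeded at 400 cells/well in medium containing 20 nM camptothecin, exposed to pin-transferred compounds, and grown at 37 °C for at least 48 hr. Viability was read as ATP luminescence.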
* = called active by the depositor; ? = inconclusive; nt = not tested or not shown; [ ] = dose if it differs, or a comment. Calls come from the whole dose curve; as a rule, active = well fitted curve in the direction sought with a large enough effect; inconclusive = small, poorly fitted or top-dose-only effect, or another doubt; inactive = no such curve, though single readings can be large; an effect the other way counts as inactive or inconclusive. % is set by controls: 0 for no effect and ±100 for the full control effect; potency is the fitted concentration of half-maximal effect.

SMILES	Gal4-VP16 FLuc	RORgamma inh	12-LOX inh	TDP1 cell noCPT	ELG1 DNA repair	DT40 TDP1 CPT
C=CCOC(=O)C1=C(C)NC(SCC(N)=O)=C(C#N)C1c1ccc(C)cc1 (configuration not stated)	-2.3%	-1.9%	477.2%	?	17.9%	-31.3%
CC(=O)N1CCC[C@H]1C(=O)NCC1Cc2cc(-c3cccc(OC(F)(F)F)c3)ccc2O1 (some centres not stated)	nt	nt	3.1%	16.4µM*	nt	?
O=C(COc1cc2oc(=O)cc(-c3ccccc3)c2cc1Cl)NCc1cccnc1	nt	nt	4.1%	nt	nt	nt
O=C(c1ccc(S(=O)(=O)c2ccc(F)cc2)c([N+](=O)[O-])c1)N1CCCCCC1	?	?	-7.6%	2.31µM*	?	3.26µM*
Cc1ccc2c(Cn3nnc(-c4ccccc4C)n3)cc(=O)oc2c1	nt	nt	4.6%	nt	nt	nt
COc1ccc2[nH]c(C(=O)NCC(=O)N3CCCCCCNC(=O)CC3c3ccccc3)cc2c1 (configuration not stated)	nt	nt	15.6%	nt	nt	nt
CCc1nnc(SCC(=O)Nc2cc(OC)cc(OC)c2)c2cc3sccc3n12	nt	nt	6.8%	nt	nt	nt
CCCOc1ccc2nc(NC(=O)OC)[nH]c2c1	22.8%	-24.6%	0.0%	0.15µM*	?	0.0944µM*
O=C(/C=C/c1ccco1)N1CCc2ccccc21	-28.4%	?	?	?	?	?
C[C@H](CO)N1C[C@H](C)[C@@H](CN(C)Cc2ccc(Cl)c(Cl)c2)Oc2c(NS(=O)(=O)c3ccc(F)cc3)cccc2C1=O	nt	nt	-13.9%	23.1µM*	?	?
CC(C)(C)NS(=O)(=O)c1cccc(S(=O)(=O)c2cccc(S(=O)(=O)NC(C)(C)C)c2)c1	-1.5%	?	nt	?	?	23.1µM*
CC1Sc2ccc(S(=O)(=O)CCC(=O)NCCC3=CCCCC3)cc2NC1=O (configuration not stated)	nt	nt	-20.6%	nt	nt	nt
COc1ccc(/C=C/C(=O)c2ccc(O)c(CCCl)c2)cc1C	nt	nt	31.6µM*	nt	nt	nt
CCCN(CCC)c1ccc(/C=C/c2sc3ccccc3[n+]2CCCCI)cc1	nt	nt	nt	0.316µM*	nt	0.316µM*
S=c1[nH]nc(COc2ccccc2)n1/N=C/C(Cl)=C/c1ccccc1	?	7.94µM*	?	16.4µM*	-23.2%	23.1µM*
Cn1c(=O)c2c(nc(NC(CO)CO)n2Cc2ccc(Br)cc2)n(C)c1=O	nt	nt	6.3%	nt	nt	nt
O=C(CCC1CCN(S(=O)(=O)c2ccccc2)CC1)NCc1ccco1	nt	nt	17.9%	nt	nt	nt
CCN(CC)Cc1ccc(CNC(=O)c2n[nH]c(=O)c3ccccc23)cc1	nt	nt	19.1%	nt	nt	nt
CCOC(=O)c1ccc(NS(=O)(=O)c2cc(-c3onc(C)c3C)ccc2C)cc1	nt	nt	-26.8%	?	nt	-22.6%
C=CCC1(C(=O)O)CCCN(Cc2ccc(OC)c(COC)c2)C1 (configuration not stated)	nt	nt	17.8%	nt	nt	nt
O=C(NCCCNc1ccc(C(F)(F)F)cc1[N+](=O)[O-])c1ccc(Cl)cc1	3.8%	15.0%	7.7%	-22.3%	-18.9%	?
CCN1CCN(Cc2ccc(NC(=O)c3ccc(C)c(NC(=O)c4ccno4)c3)cc2C(F)(F)F)CC1	2.2%	1.0%	-57.5%	6.51µM*	5.8%	13µM*
CN(Cc1ccc(F)cc1)C(=O)c1cc(COc2ccc(-n3cncn3)cc2)on1	-18.6%	?	3.9%	16.4µM*	-17.6%	23.1µM*
CCOc1ccc(S(=O)(=O)NCCc2sc(-c3ccc(OC)cc3)nc2C)cc1	nt	nt	0.6%	nt	nt	nt
CN(Cc1ccccc1)C(=O)CSc1nc2ccsc2c(=O)n1-c1ccc(F)cc1	nt	nt	1.1%	20.6µM*	nt	?
SMILES	Gal4-VP16 FLuc	RORgamma inh	12-LOX inh	TDP1 cell noCPT	ELG1 DNA repair	DT40 TDP1 CPT
CC(C)(C)NCC(O)COc1ccccc1C1CCCC1 (configuration not stated)	nt	nt	-2.7%	14.6µM*	8.6%	?
O=C(Nc1ccc(OC(F)(F)F)cc1)C(=O)c1c[nH]c2ccccc12	nt	nt	-3.8%	nt	nt	nt
O=C(c1cnccn1)N1CCC2(CC1)NCCc1c2[nH]c2ccccc12	nt	nt	0.5%	nt	nt	nt
Cc1ccc2nc(/C(C#N)=C/c3ccc4oc5ccccc5c4c3)[nH]c2c1	nt	nt	-67.4%	nt	nt	nt
Cc1[nH]nc2c1-c1nc3ccccc3nc1C(C)(C)C2	3.16µM*	3.98µM*	-0.3%	?	9.2µM*	?
COc1cc(/C=C/C(=O)N2CCCC2)cc(OC)c1OC	-4.4%	0.2%	-13.6%	3.2%	-14.9%	9.2%
NCCCN(Cc1ccc(Cl)c(Cl)c1)c1ccc(Br)cn1	nt	nt	nt	5.01µM*	nt	3.55µM*
CC(C)c1onc(C(=O)NCc2ccccc2)c1[N+](=O)[O-]	-4.7%	-16.4%	7.2%	20.6µM*	0.3%	16.4µM*
CNC(=O)NC(=S)NC(=O)c1cccc(Cl)c1	9.1%[10 µM]	14.1µM*	-23.1%	-7.9%	15.3%	-12.8%
O=C(/C=C/c1ccco1)NCC1(c2ccccc2)CCCC1	-11.5%	11.1%	?	?	-13.3%	11.6µM*
COc1ccc(N2CCC(CNC(=S)Nc3cccc(OC)c3)C2)cc1 (configuration not stated)	5.62µM*	3.16µM*	?	nt	1.3%	nt
Oc1ccc(/C=C/c2ccnc3ccccc23)cc1	-9.5%	-40.5%	?	11.6µM*	-1.9%	18.4µM*
CC1(C(=O)NS(=O)(=O)Cc2ccccc2C(F)(F)F)CCN1C(=O)C/C=C/c1ccccc1 (configuration not stated)	nt	nt	-24.5%	23.1µM*	nt	?
Cc1cccc(C)c1NC(=O)Cn1nnc(-c2ccc(CN3CCC(C)CC3)cc2)n1	1.6%	1.3%	16.9%	-22.8%	-11.6%	-0.9%
CN[C@H]1CCc2cc(OC)c(OC)c(OC)c2-c2ccc(OC)c(=O)cc21	nt	nt	-9.3%	0.13µM*	nt	0.0206µM*
COc1ccc2c(=O)n(CC(=O)N3CCCOCC3)ccc2c1OC	nt	nt	27.5%	nt	nt	nt
O=C(COc1ccccc1)N1CCC2(CC1)CC(OCC1CC1)CCO2 (configuration not stated)	nt	nt	19.7%	nt	nt	nt
